D1 PAM: enhances dopamine response at the human D1 receptor | P21728 | HEK293 TREx D1 cells, calcium flux, dopamine EC20 potentiation | potentiation, % at 10 µM | 360,000 tested, 0.036% active; in the data active means potentiation above about 30%; further: 0% is about no effect
USP1-UAF1 inh: blocks the human USP1/UAF1 deubiquitinase complex; O94782; recombinant USP1/UAF1, Ub-Rhodamine cleavage fluorescence; Potency, µM (series often up to 57.1 µM), inactives show at the highest dose activity change, negative = inhibition, hits mostly inhibitors; 390,000 tested, 0.23% active; active means well fitted inhibition curve with a large enough effect; inconclusive means small, poorly fitted or top-dose-only effect; inactive means no such curve, though single readings can be large or run the other way; further: potency means the concentration at half of the fitted maximal effect; on the % scale 0 is the no-effect control and ±100 the full control effect; nearly all actives have a fitted effect of over 60% in size
Target sequence (O94782 whole entry, looked up): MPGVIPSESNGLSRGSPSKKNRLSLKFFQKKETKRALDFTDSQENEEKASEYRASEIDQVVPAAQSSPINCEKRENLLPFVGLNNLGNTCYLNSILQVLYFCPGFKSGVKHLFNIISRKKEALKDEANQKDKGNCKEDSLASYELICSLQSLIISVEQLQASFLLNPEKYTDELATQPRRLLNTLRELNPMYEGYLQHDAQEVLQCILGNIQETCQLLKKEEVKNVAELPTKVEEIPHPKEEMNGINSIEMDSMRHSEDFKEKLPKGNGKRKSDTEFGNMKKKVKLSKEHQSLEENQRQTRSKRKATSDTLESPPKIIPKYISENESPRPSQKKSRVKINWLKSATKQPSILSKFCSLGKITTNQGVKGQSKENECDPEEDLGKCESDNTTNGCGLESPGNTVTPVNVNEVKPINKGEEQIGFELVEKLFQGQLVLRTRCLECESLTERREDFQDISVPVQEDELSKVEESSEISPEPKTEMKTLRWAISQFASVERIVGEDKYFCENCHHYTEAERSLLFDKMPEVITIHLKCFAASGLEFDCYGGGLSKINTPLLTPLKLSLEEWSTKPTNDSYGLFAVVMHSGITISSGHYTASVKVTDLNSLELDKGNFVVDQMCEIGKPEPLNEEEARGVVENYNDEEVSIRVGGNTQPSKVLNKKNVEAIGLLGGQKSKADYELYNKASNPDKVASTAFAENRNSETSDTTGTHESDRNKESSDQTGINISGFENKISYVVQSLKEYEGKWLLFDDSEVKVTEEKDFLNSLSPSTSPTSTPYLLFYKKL
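USP1/UAF1 complex at 1 nM was preincubated with compound for 15 min at room temperature, then Ub-Rho substrate (150nM final) was added. Fluorescence (480/540 nm) was read kinetically, 6 reads every 60 seconds.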
TRHR enhancer: allosteric enhancers of human TRH receptor. P34981. TRHR cells, fluo-8 calcium fluorescence, EC20 TRH enhancement. enhancement, % at 2 µM. 360,000 tested, 0.66% active; in the data active means enhancement above about 30%; further: 0% is about no effect
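TRHR-expressing cells loaded with fluo-8 calcium dye were read kinetically (ex 480/em 530) during compound addition, then stimulated with an EC20 of TRH (10 nM final). Enhancement of the Gq-mediated intracellular calcium response was scored.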
D1 antag: human D1 dopamine receptor antagonism; HEK293 TREx D1 cells, calcium flux, dopamine EC80; hits give low values; P21728; activity change, negative = inhibition, % at 10 µM; AID 504652; 360,000 tested, 3.2% active; in the data active means activity change below about -30%; further: on the % scale 0 is the no-effect control and ±100 the full control effect
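HEK293 T-REx cells expressing inducible, force-coupled D1 receptor; no-wash Ca dye, 30–90 min RT. Cmpd → 180 s read at 1 Hz → EC80 DA → 180 s read.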
D1 agonist: activates the human D1 dopamine receptor; P21728; HEK293 T-REx D1 cells, calcium flux, agonist mode; activation, % at 2 µM; 360,000 tested, 1% active; AID 504660; further: 0% is about no effect
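Inducible HEK293 T-REx D1 cells, force-coupled to calcium signalling, were plated at 4000 cells/well with tetracycline and held overnight at 30 C. After no-wash calcium dye loading, compound-evoked calcium rise over 180 s flagged agonists.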
TRHR ag: activates the human TRH receptor; TRHR cells, calcium flux fluo-8, FDSS agonist mode; activation, % at 2 µM; 360,000 tested, 0.18% active; AID 493084; further: 0% is about no effect
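Fluo-8-loaded TRHR cells; 10 s baseline, compound added, kinetic Ca2+ fluorescence read 1/s, agonist mode.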
* marks the source's active call; other numbers are inactive results; ? = inconclusive; / = not tested or not shown. Shown are actives, neighbours in structure and some others; about 4.4% of the full set was active somewhere. Unless noted, no stated cut-off is given here; in the data, active means activation above about 30%; inactive means the rest.

SMILES	D1 PAM	USP1-UAF1 inh	TRHR enhancer	D1 antag	D1 agonist	TRHR ag
COc1ccccc1CNS(=O)(=O)CCNC(=O)c1ccccc1	-4.2	-4.2%	4.0	-30.0*	8.0	-0.5
CCOC(=O)C1CCCN(C2=NC(=O)/C(=C/c3ccc(N(C)C)cc3)S2)C1 (centres undefined)	-7.1	-9.8%	11.4	3.5	60.1*	21.1
CCN(CC)c1ccc(/C=C(\C#N)c2nc(-c3cccs3)c(NC(C)=O)s2)cc1	15.7	/	8.8	-14.6	213.5*	63.5*
CC(=O)c1c(C)[nH]c(C(=O)COC(=O)c2ccc(C)s2)c1C	/	-8.4%	/	/	/	/
Cc1ccc(CNC(=O)CCc2c(C)nc3c4c(C)cc(C)nc4nn3c2C)cc1	-1.9	-9.9%	2.7	1.9	-2.5	-1.4
O=C(O)c1ccc(-c2ccc(/C=N/Nc3ccc([N+](=O)[O-])cc3)o2)cc1	0.0	12.6µM*	35.8*	5.4	150.5*	122.5*
Cc1ccccc1NC(=O)NCc1cccnc1	/	-8.5%	/	/	/	/
c1coc(-c2ccc3ncnc(NCc4cccs4)c3c2)c1	3.2	/	2.3	3.6	0.7	0.7
CCCCn1c(N)c(N(CC(C)C)C(=O)Cn2c(=O)oc3ccccc32)c(=O)[nH]c1=O	-1.6	-15.7%	-2.8	-44.0*	-4.5	0.1
Cc1ccc2c(c1)N(Cc1ccncc1)C(=O)C(C)O2 (centres undefined)	-10.1	-12.9%	-0.3	-34.1*	2.4	0.1
CCOC(=O)N1CCc2c(sc3c2c(=O)n(Cc2ccccc2)c(=O)n3CC(=O)Nc2ccc(C)c(C)c2)C1	-0.4	-0.3%	0.5	-6.2	1.4	0.5
COc1ccc(N2CC(NC(=O)c3ccc(OC(C)C)cc3)CC2=O)cc1 (centres undefined)	1.1	-24.2%	1.0	/	-2.1	-0.4
COc1cc(C(=O)NCCc2sc(-c3ccc(C)cc3)nc2C)cc(OC)c1OC	-2.8	-17.3%	-2.8	6.7	2.2	-1.1
CCOC(=O)c1cccc(NC(=O)c2cc3sccc3n2Cc2ccc(Cl)cc2)c1	-5.1	-25.1%	2.9	5.6	9.8	-1.6
CCc1ccc(NC(=O)CN2C(=O)c3ccccc3Sc3ccc(C(=O)N4CCCC4)cc32)cc1	-1.7	?	-4.3	-6.4	2.7	-0.8
Cc1ccc(-c2nc(N)c3c(-c4ccc(C)cc4)nn(C(C)(C)C)c3n2)cc1	-19.6	-13.9%	-1.5	-46.3*	1.6	1.4
CC(C)N(C)C1CCN(S(=O)(=O)c2ccc3[nH]c(=O)ccc3c2)CC1	-3.6	-26.3%	-0.7	5.5	1.3	0.1
COC(=O)c1ccc(NC(=O)CSc2nc3ccc(OC)cc3[nH]2)cc1	-3.6	-16.5%	1.6	-57.1*	16.7	-1.7
Cc1cccc2c1-c1sc(C(=O)Nc3cccnc3)cc1CO2	-19.2	-29.4%	-9.8	-22.2	1.4	-0.1
O=C1C2CC=CCC2C(=O)N1c1ccc(N2CCN(c3ccccn3)CC2)c([N+](=O)[O-])c1 (centres undefined)	-3.6	-24.3%	7.4	-36.1*	13.5	1.5
CC(=O)Nc1ccccc1NS(=O)(=O)c1ccccc1NO	2.2	/	5.7	14.3	3.8	-0.4
CCCCCCN1C=CC=C/C1=C/C=C(C#N)C#N	2.6	?	-6.3	5.5	132.5*	24.6
O=C(CN1C2=NCCN2c2ccccc21)c1ccc(Br)cc1	-4.1	-18.0%	3.7	3.3	8.3	0.9
COC(=O)/C=C(\C)NC(=O)c1ccc(F)cc1	3.8	-6.1%	34.4*	-6.5	4.6	0.1
Cc1ccc(-c2csc(NC(=O)/C=C/c3cccs3)n2)cc1C	-4.5	-22.7%	-1.2	-78.8*	2.8	0.8
SMILES	D1 PAM	USP1-UAF1 inh	TRHR enhancer	D1 antag	D1 agonist	TRHR ag
Cc1ccc(-c2nnc3ccccc3c2C(=O)Nc2ccccc2F)cc1	-6.0	15.2%	-2.3	0.9	0.7	-0.2
CC(=O)OCC1(C)CN(c2ccccc2)N(C(=O)c2ccc(C(C)(C)C)cc2)C1=O (centres undefined)	-5.7	-15.9%	-4.3	-63.8*	0.8	0.0
CC(C)[C@H](Nc1ccc(S(=O)(=O)N2CCOCC2)cc1[N+](=O)[O-])C(=O)OCC(N)=O	-7.4	-4.7%	4.1	-74.0*	1.9	0.1
CCN(CC)C(=O)CC(c1cc(OC)c(OC)c(OC)c1)c1c(OC)cc(OC)c2ccc(=O)oc12 (centres undefined)	0.7	-12.8%	-1.5	-7.5	2.8	-0.1
CNS(=O)(=O)c1cn(CC(=O)Nc2cccc(OC)c2)cc1S(=O)(=O)NC	-2.5	3.9%	-5.5	10.6	3.9	0.3
O=C(NCCCN1CCOCC1)c1cccc(S(=O)(=O)N2CCN(c3ccccc3)CC2)c1	0.7	-17.4%	8.5	-1.3	1.9	-0.1
Cc1ccc(S(=O)(=O)NC(=O)Nc2cc(C(C)(C)C)on2)cc1	1.7	-6.6%	-3.9	-37.3*	2.0	-0.3
Cc1ccccc1N1C(=O)C(Cl)=C(N2CCOCC2)C1=O	-3.3	-19.6%	-2.8	-45.3*	0.9	-0.2
CCc1ccc(NC(=O)CSc2ccc3nc(-c4ccc(OC)cc4)cn3n2)cc1	-1.5	?	-2.9	-17.6	4.3	0.2
COC(=O)c1ccc(OC)c(CN2CCCN(Cc3ccc(C)cc3)S2(=O)=O)c1	-2.9	?	3.4	-33.9*	4.8	0.6
Cn1c(=O)c2cc(C(=O)Nc3cccc(C#N)c3)sc2c2ccccc21	-1.6	-2.8%	23.0	-5.4	0.8	-0.8
Cc1ccc2sc(N(Cc3cccnc3)C(=O)CCS(=O)(=O)c3ccccc3)nc2c1C	-2.1	-32.5%	6.9	/	30.7*	-0.7
COc1ccccc1N1CC(C)(C)C(=O)N(C(=O)c2ccc(C)cc2)C1=S	-2.4	-23.8%	-0.6	-44.5*	4.9	0.2
O=C(NNC(=O)c1ccc(Cl)cc1Cl)Nc1ccccc1	-14.7	-9.7%	-4.2	-37.8*	0.5	0.2
CCOC(=O)CC(N)c1ccc(OC)cc1 (centres undefined)	-10.2	-17.1%	-7.1	-68.8*	-2.2	-0.3
O=C(NCCNC(=O)c1ccc(Br)o1)c1ccc(Br)o1	1.2	12.5%	37.6*	5.0	14.3	2.7
Cc1cccc(-n2ncc3c2CCCC3NC(=O)c2ccncc2)c1C (centres undefined)	/	2.0%	/	/	/	/
CCCCCCCCCCOC(=O)Cn1c(COc2ccccc2)[n+](C)c2ccccc21	-9.8	-12.4%	-1.2	-41.8*	124.1*	1.0
N#Cc1sc2nc(C3CC3)cc(-c3ccccc3)c2c1N	-0.2	-25.3%	1.1	1.4	0.2	-0.8
O=C(O)c1ccc(N/N=C/c2ccc(-c3cccc(Cl)c3)o2)cc1	16.4	-22.3%	-0.8	-2.8	0.9	-0.3
